RGS4-Gao reg = human RGS4-Galphao interaction regulation; 220,000 compounds, 0.33% hits; P09471; binding response (% of control), % at 10 µM; Multiplexed bead flow cytometry, RGS4-Galphao binding; actives lie on both sides; in the data active = binding response below about 49% or above about 150%; inactive = in between;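 also: fluorescent Galphao activated with aluminum fluoride binding bead-coupled RGS4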
RGS8-Gao reg = modulates binding of RGS8 to human Galphao; multiplexed bead flow cytometry; actives lie on both sides; 220,000 compounds, 0.34% hits; P09471; response (percent of control binding), % at 10 µM; in the data active = response below about 60% or above about 140%; inactive = in between;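 also: Galphao activated as the GDP aluminium fluoride complex binding bead-coupled RGS8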
RGS7-Gao = regulators of human RGS7-Galphao interaction. P09471. Multiplexed bead flow cytometry, RGS7-Galphao binding; actives lie on both sides. binding response (% of control), % at 10 µM. 220,000 compounds, 0.35% hits; in the data active = binding response below about 49% or above about 150%; inconclusive = no clear call, values can overlap the other calls; inactive = in between;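 also: fluorescent Galphao held in activated GDP-AlF4 state binding bead-coupled RGS7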
Avidin fluor = compound fluoresces at 488/530 nm on avidin beads. compound fluorescence 488/530 nm, flow cytometry; hits give high values. fluorescence (KMESF) at 10 µM. 220,000 compounds, 0.38% hits. AID 1775; in the data active = fluorescence above about 47
RGS16-Gao = RGS16-Galphao interaction regulator (human); O15492+P09471; bead-based flow cytometry RGS16-Galphao binding, fluorescence; actives lie on both sides; binding response (% of control), % at 10 µM; 220,000 compounds, 0.38% hits; AID 1441; call rule not given here;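 also: Galphao activated by GDP with aluminum fluoride before binding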
Target sequence (O15492 whole entry, looked up): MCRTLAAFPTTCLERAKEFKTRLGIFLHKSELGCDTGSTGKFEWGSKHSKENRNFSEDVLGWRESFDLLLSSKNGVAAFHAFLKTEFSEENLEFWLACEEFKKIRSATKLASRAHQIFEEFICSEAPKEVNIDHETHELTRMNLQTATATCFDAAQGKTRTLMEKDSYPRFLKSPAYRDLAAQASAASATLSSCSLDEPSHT
Target sequence (P09471 whole entry, looked up): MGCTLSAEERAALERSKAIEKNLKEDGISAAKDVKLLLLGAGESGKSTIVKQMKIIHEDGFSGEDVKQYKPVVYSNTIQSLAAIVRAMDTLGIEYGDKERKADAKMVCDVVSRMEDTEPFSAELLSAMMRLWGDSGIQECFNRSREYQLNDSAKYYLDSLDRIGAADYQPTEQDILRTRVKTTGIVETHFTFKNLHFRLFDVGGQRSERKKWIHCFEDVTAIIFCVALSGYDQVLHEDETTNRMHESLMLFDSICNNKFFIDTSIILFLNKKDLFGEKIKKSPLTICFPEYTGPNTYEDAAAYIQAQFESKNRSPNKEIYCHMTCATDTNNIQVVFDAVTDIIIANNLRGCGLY
GSH bead fluor = compound fluoresces at 488/530 nm on GSH beads | fluorescence (KMESF) at 10 µM | GSH beads flow cytometry, compound fluorescence 488/530 nm; hits give high values | AID 1776 | 190,000 compounds, 0.25% hits; in the data active = fluorescence above about 89;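 also: glutathione beads carrying GST-tagged Bcl family fusion proteins plus one bare bead set; values are compound well signal with DMSO vehicle wells as background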
* = called active by the depositor; ? = inconclusive; nt = not tested or not shown; [ ] = remark or other dose. Hits are enriched below; roughly 1.2% of the tested compounds scored in any of these assays.

SMILES	RGS4-Gao reg	RGS8-Gao reg	RGS7-Gao	Avidin fluor	RGS16-Gao	GSH bead fluor
O=C(/C=C/c1ccc([N+](=O)[O-])cc1)NCCSc1ccccc1	106	104	107	7	94	38
Cc1ccc(S(=O)(=O)N/N=C\c2cc([N+](=O)[O-])ccc2Cl)cc1	102	101	105	26	103	34
Cc1cc(N2CCCCC2)nc(N2CCOCC2)n1	110	106	125	111*	109	35
O=C(NCc1ccc2c(c1)OCO2)c1c[nH]c2ccc(S(=O)(=O)N3CCOCC3)cc2c1=O	96	86	94	9	50	28
CCOC(=O)CSCC(=O)Nc1c(C(=O)C2CC2)oc2ccccc12	96	83	95	21	54	13
COc1ccc(NS(=O)(=O)c2ccc3c(c2)NC(=O)CO3)cc1	104	103	104	10	102	13
O=C(C1CCC(C(=O)N2CCCCC2)CC1)N1CCCCC1 (stereo unspecified)	99	102	101	16	103	32
CCc1nnc(SCc2ccc(C(=O)OC)o2)n1N	101	98	100	7	104	258*
O=C(NCc1ccccc1)c1c[nH]c2cc3c(cc2c1=O)OCCO3	92	92	96	5	74	89*
Cc1cccc(OCC(=O)N(C)CCc2ccccn2)c1	101	101	105	47*	101	22
COc1cc(OC)cc(C(=O)N[C@H](C(=O)Nc2ccc3c(c2)OCO3)C(C)C)c1	103	98	107	19	108	12
Fc1cccc(Cc2noc(CN3CCCCC3CCc3ccccn3)n2)c1 (stereo unspecified)	122	114	128	6	113	11
Oc1[nH]c2ccccc2c1N=Nc1ncnc2c1oc1ccccc12	105	102	?	11	101	nt
O=C(NCCC1=CCCCC1)C(=O)NCC(c1ccco1)N1CCN(c2ccc(F)cc2)CC1 (stereo unspecified)	98	96	98	6	80	5
O=C(CSc1nnc(-c2ccc(S(=O)(=O)N3CCCC3)cc2)o1)NCc1ccccc1	96	100	101	7	103	113*
CC(C)OP(=O)(c1ccc(N(C)C)cc1)C(O)c1ccccc1F (stereo unspecified)	86	99	91	4	89	103*
COc1ccc(-c2cc(C#N)nc(N3CCNCC3)n2)cc1	136	128	146	49*	122	15
COc1ccc(N(CC(=O)Nc2cc(C)on2)S(=O)(=O)c2ccc(Cl)cc2)cc1	113	105	107	4	108	250*
CCOc1ccccc1C(=O)NC(CO)C(=O)O (stereo unspecified)	104	101	102	6	106	271*
O=C1c2ccccc2C(=O)N1CCc1nc2ccccc2c(=O)n1CCCn1ccnc1	108	105	104	8	120	272*
CCOC(=O)C/C(C)=N/NC(=O)C1CC1(c1ccccc1)c1ccccc1 (stereo unspecified)	101	101	107	9	100	19
O=C(O)CSc1nc2ccccc2o1	107	105	98	15	101	14
C=CCn1c(O)c(N=NC(=O)OCC)c2ccccc21	100	102	101	5	107	10
Cc1cc(C)c(C#N)c(SCC(=O)Nc2ccccc2C)n1	101	96	102	5	29	26
Cc1onc(-c2ccccc2Cl)c1C(=O)OCC(=O)N1CCCc2ccccc21	106	102	106	8	105	267*
CC(=O)Nc1nnc(Cc2ccccc2)s1	108	110	107	7	108	264*
CCOc1cc(CNCc2ccncc2)cc(Cl)c1OC	95	100	98	6	102	12
CCCOc1ccc(C(=O)NCC(c2cccs2)N(C)C)cc1OC (stereo unspecified)	103	103	104	17	100	9
Cc1ccc(Nc2nnc(SCC(=O)NCc3ccco3)s2)cc1	95	102	94	7	97	259*
N#C/C(=C/Nc1ccccc1)c1ccsc1	103	104	110	51*	105	15

Screening data (PubChem)
